The values that follow come from PubChem BioAssay AID1259313 (Sanford-Burnham Center for Chemical Genomics, 2017).

Among all 340,000 compounds or so, about 8,500 (2.5%) were called active. The full list was thinned out, with actives kept by preference. Unmarked numbers belong to inactive results.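 Rule for the calls: active = melting temperature shift of at least 10% of the positive control shift, at one fixed dose; inactive = the rest.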

For the test, the system named is Glutamate receptor ionotropic, NMDA 3A (GRIN3A) ligand-binding domain. Description: NR3A LBD thermal stabilization by compounds – biophysical, differential scanning fluorimetry, uHTS, primary screen (AID 1259313). Conditions: at 25 µM, stronger effect = higher value, 0% = protein alone, 100% = glycine-bound protein. (DSF heats the sample and reads unfolding from a dye or from intrinsic fluorescence.)
Turning to `Cc1cccc(C(=O)Nc2ccc(CC(=O)O)cc2)c1`, the Tm shift relative to glycine control was -4.02%. With `O=C(Nc1ccnn1C1CCN(C/C=C/c2ccc(F)cc2)CC1)C1CCCC1` the figure was -2.33%; with `CC(C)OC(=O)c1ccc(COc2ccc3ccc(=O)oc3c2)o1`, 1.19%. To `Cc1ccc(Oc2cc(NC(=O)CCCn3nc(C)c([N+](=O)[O-])c3C)cc([N+](=O)[O-])c2)cc1` belongs 14.9% (active); to `O=C(N/N=C/c1ccc(Cl)c(Cl)c1)c1ccc2nc[nH]c2c1`, 27.4% (active). To `COc1ccccc1N(CC(=O)N1CCCCC1)S(=O)(=O)c1ccccc1` belongs 0.84%; to `CCC(=O)Nc1cc(C(F)(F)F)ccc1N1CCCC1`, 1.55%. On to `CC(C)NC(=O)NC(=O)CSc1nnc(-c2ccccc2F)n1N`, for which the Tm shift relative to glycine control was -0.64%. Regarding `COC(=O)Nc1ncc(CN2C(=O)c3ccccc3C2=O)s1`, the Tm shift relative to glycine control is 13.7% (active). To `Nc1nnn(CC(=O)N/N=C/c2ccccc2)n1` belongs -2.09%; to `CCN1C(=O)C(C(=O)NC(C)c2ccccc2)C2CC1(C)Oc1ccccc12` (centres undefined), -1.26%. Consider `CSc1ccc(/C=N/NC(=O)c2cccc(Cl)c2)cc1`, for which the Tm shift relative to glycine control is 19.1% (active).

As for `C=C(C)CNC(=S)/N=c1\scc(C)n1CC`, the Tm shift relative to glycine control was 0.78%. As for `O=C(Nc1ccc(OCC(=O)N2CCOCC2)cc1)c1cc(F)c(F)cc1Cl`, the Tm shift relative to glycine control was -1.28%. On to `CSc1cc(C)[nH]c(=O)n1`, for which the Tm shift relative to glycine control is 1.65%. Consider `C#CCOCCOCCOCCNc1nc(N2CCN(C(=O)CCCCCCCCCCNC(=O)Cn3cc(CCCCCN)nn3)CC2)nc(N2CCN(C(=O)CCCCCCCCCCNC(=O)[C@H](CO)n3cc(CCCSC)nn3)CC2)n1`, for which the Tm shift relative to glycine control is 14.2% (active).

For `COc1ccc(C2=NN(c3ccccc3)C(c3cccs3)C2)cc1` (centres undefined), the Tm shift relative to glycine control is 0.58%. To `CC(=O)c1cc(-c2ccccc2)n(CC(=O)NC2CCCCC2)c1C` belongs 0.92%; to `S=C(NCC1COc2ccccc2O1)Nc1ccc(Br)cc1` (centres undefined), 14.7% (active); to `Cc1ccc(-c2nnc(C)c(N3CC(C)OC(C)C3)n2)cc1` (centres undefined), -2.74%. To `COCCNc1nc(N)c([N+](=O)[O-])c(N2CCCCCC2)n1` belongs 0.58%; to `N#Cc1ccc(C2N=C(c3ccccc3)NO2)cc1` (centres undefined), 0.19%; to `COc1cc(/C=C2\Oc3ccc(C#Cc4ccc(O)cc4)cc3C2=O)cc(OC)c1`, 16.2% (active). As to `CC(C)=CCN1CCN(Cc2ccc(Oc3ncccn3)cc2)CC1CCO` (centres undefined), the Tm shift relative to glycine control is 0.09%.

Regarding `COc1cccc(/C=N/Nc2ccc(S(=O)(=O)Nc3ccccc3C(=O)O)cc2[N+](=O)[O-])c1O`, the Tm shift relative to glycine control was 22.4% (active). With `Cc1c(Cl)c([N+](=O)[O-])nn1CC(=O)NCCCN1CCOCC1`, the Tm shift relative to glycine control is -0.8%. In the case of `O=C(CCN1CCCCC1)N=Nc1c(O)[nH]c2ccccc12`, the Tm shift relative to glycine control is -1%. With `CN(CC(=O)Nc1ccc(Cl)cc1)CC(=O)Nc1cccc2ccccc12` the figure was -7.6%; with `COc1ccc(C2NC(=O)N(C)C(C)=C2[N+](=O)[O-])cc1` (centres undefined), 0%. Consider `COc1ccc(S(=O)(=O)N2CCN(c3ncnc4c(-c5ccccc5)nsc34)CC2)cc1`, for which the Tm shift relative to glycine control is -1.19%. Regarding `COc1ccccc1-c1nnc(NC(=O)c2ccc3ncsc3c2)o1`, the Tm shift relative to glycine control is -3.33%. To `O=C(NCCCN1CCOCC1)c1cnn2c(-c3ccccc3)cc(-c3ccccc3)nc12` belongs -3.89%; to `Cc1cccc(N2CCN(C(=O)CN(C)S(=O)(=O)c3ccc4c(c3)CCC(=O)N4)CC2)c1C`, 0.4%; to `O=C(COC(=O)c1cc(-c2cccs2)nn1-c1ccccc1)Nc1cc([N+](=O)[O-])ccc1Cl`, -1.02%. With `CCCC1(C(=O)OCC)NC(c2ccc(N(C)C)cc2)C2C(=O)N(c3ccc4c(c3)OCCO4)C(=O)C21` (centres undefined) the figure was 17% (active); with `NNC(=O)CNC(c1ccccc1)c1cc(Cl)ccc1NC(=O)c1ccccc1` (centres undefined), 2.13%; with `Cc1c(Cl)cccc1NC(=O)CC1SC(=NCC2CCCO2)NC1=O` (centres undefined), -1.26%. With `CN(C)CCCn1c(SCc2ccc(Cl)cc2)nnc1-c1ccncc1` the figure was -5.52%; with `COc1ccc(C(C(O)C(=O)c2c[nH]c3ccccc23)N2CCN(c3ccccc3)CC2)cc1` (centres undefined), -1.26%.

In the case of `C/C(N)=C(/C#N)C(=O)COC(=O)c1cc(-c2ccc(C)cc2)nc2ccccc12`, the Tm shift relative to glycine control is -1.48%. Turning to `O=C(N/N=C/c1ccccn1)c1ccc(S(=O)(=O)N2CCCCCC2)cc1`, the Tm shift relative to glycine control is -1.75%. To `COc1cc(OC)cc(C(=O)Nc2ccc(-c3nc4ccccc4o3)c(O)c2)c1` belongs 35.4% (active).

As to `NC(=O)CSc1c[nH]c2ccccc12`, the Tm shift relative to glycine control was 0.83%. `Cc1cc(C)nc(/N=C2\NC(=O)CC(C(=O)O)N2c2ccc(Cl)cc2Cl)n1` (centres undefined): the Tm shift relative to glycine control was -1.26%.

Consider `O=C(CNC(=O)Cc1ccccc1)N=Nc1c(O)[nH]c2ccc(Br)cc12`, for which the Tm shift relative to glycine control is -9.04%. With `CCN(CC)c1ccc(NC(=O)c2ccc(=O)[nH]c2)cc1S(=O)(=O)Nc1ccc(OC)cc1` the figure was -4.98%. With `COc1cc(C(C)=O)ccc1OC(C)C(=O)Nc1ccc(S(=O)(=O)N2CCCC2)cc1` (centres undefined) the figure was 1.81%; with `FC(F)(F)c1cccc(-c2cc3ccccc3nc2N2CCCC2)c1`, -0.24%; with `Cc1ccc(S(=O)(=O)N(C)c2nc3ccccc3n3c(C(C)C)nnc23)cc1`, 1.79%.

Consider `CCO[C@@H]1OC(C(N)=O)=C[C@H](c2ccc(Br)cc2)[C@H]1CCCO`, for which the Tm shift relative to glycine control was 2.58%.

For the molecule `COc1ccc([N+](=O)[O-])cc1N(CC(O)CN(CC(C)C)CC(C)C)S(=O)(=O)c1ccc(C)cc1` (centres undefined), the Tm shift relative to glycine control is -2.17%. With `O=C(COC(=O)CCc1c[nH]c(=O)[nH]1)Nc1ccccc1Cl` the figure was 1.15%; with `CCOC(=O)C1CCN(Cc2ccc(-c3ccccc3)cc2)CC1`, -0.95%; with `O=C(/C=C(O)/C=C/c1ccc(O)cc1)/C=C/c1ccc(O)cc1`, 19% (active). As to `COC(=O)Cc1ccc(NC(=S)NCc2ccc(Cl)cc2)cc1`, the Tm shift relative to glycine control is -5.66%. With `COCCNC(=S)N/N=C/c1c(C)[nH]c2ccccc12` the figure was -4.38%; with `CCc1ccc(Oc2coc3cc(O)ccc3c2=O)cc1`, -1.09%. With `CC(Sc1nc2cc(Cl)ccc2s1)C(=O)Nc1ccc2c(c1)OCO2` (centres undefined) the figure was 17.5% (active); with `COc1ccc(N2CCN(C(=O)c3ccccc3NC(=O)C3=C(C)OCCS3)CC2)cc1`, -0.18%.

Turning to `CC(C)C(=O)NCc1cc(-c2ccc(Cl)cc2)no1`, the Tm shift relative to glycine control was 0.32%.

On to `CC(C)(CNC(=O)CNC(=O)C1CCCCC1)N1CCOCC1`, for which the Tm shift relative to glycine control was -1.27%. With `CC(NC(=O)COC(=O)c1cc(=O)[nH]c2ccccc12)c1ccccc1` (centres undefined) the figure was -1%; with `CN(C)CCNc1ccc(-c2n[nH]c(=O)c3ccccc23)cc1[N+](=O)[O-]`, -4.51%; with `Cc1ccc(-c2cc(=O)[nH]c(NCc3ccccc3)n2)cc1`, -1.01%. To `CCCCNC(=O)CSc1nc2ccc(NC(=O)CSc3nnc(N)s3)cc2s1` belongs 1.91%; to `CC(C)Cn1cnc2c(SCc3ccc(Cl)cc3)nc(N)nc21`, -6.54%; to `CCC1(c2ccccc2)NC(=O)N(CC(=O)Nc2ccccc2C(=O)NC2CCCC2)C1=O` (centres undefined), 0.96%. For `c1ccc(CN2CCC(N=C3NN=C(c4ccc5c(c4)OCCO5)CS3)CC2)cc1`, the Tm shift relative to glycine control is -2.04%. To `NC(=O)C1CC(=O)N(c2ccc(OCC(=O)NCc3ccccc3)cc2)C1` (centres undefined) belongs -0.09%.

For the molecule `O=C(c1cccc(Br)c1)N1CCN(C2=NS(=O)(=O)c3ccccc32)CC1`, the Tm shift relative to glycine control is -0.26%. With `CCOC(=O)c1c(C)oc2cc(Sc3ccccc3)c(O)c(O)c12` the figure was 1.87%; with `CCOc1ccc2nc(Nc3nc4ccc(NC(C)=O)cc4s3)sc2c1`, 25.2% (active); with `Cc1ccc(C(=O)Nc2ccccc2-c2ccccc2)cc1S(=O)(=O)Nc1ccccc1`, 9.58%. To `CC(C)(C)OC(=O)N1CCC(C(=O)NNC(=O)c2ccc(Cl)cc2Cl)CC1` belongs -2.13%; to `COc1ccc(C2=Nn3c(nnc3-c3ccccc3OC)SC2)cc1OC1CCCC1`, -1.54%; to `CCN(CC)C(=O)CSc1nnc(CNc2ccc(F)cc2)n1Cc1ccco1`, 1.69%. For `COC(C(=O)Nc1ccc(S(=O)(=O)Nc2ccc(C)c(C)c2)cc1)c1ccccc1` (centres undefined), the Tm shift relative to glycine control was 16.2% (active). Turning to `CC(=O)c1c(Nc2ccccc2)sc(C(=O)c2ccccc2)c1C`, the Tm shift relative to glycine control was 13.4% (active). Regarding `c1ccc(-c2ccc3c(c2)NC(C2Nc4cc(-c5ccccc5)ccc4O2)O3)cc1` (centres undefined), the Tm shift relative to glycine control is 0.36%. With `COC(=O)c1sc(N)c(C(=O)OC)c1COC(=O)CNS(=O)(=O)c1ccc(C)cc1` the figure was 13.2% (active); with `Cn1cccc1C(=O)OCC(=O)NCCc1ccccc1`, -0.25%. For the molecule `CCn1c(=S)[nH]c2cc(S(=O)(=O)N3CCOCC3)ccc21`, the Tm shift relative to glycine control is 2.56%. In the case of `COc1ccc(/C(C)=N/NC(=O)c2ccc3nc[nH]c3c2)cc1`, the Tm shift relative to glycine control was -1.41%. To `Cc1ccc(CNC(=O)CCS(=O)(=O)c2ccc3c(c2)CC(C)N3C(=O)C2CC2)o1` (centres undefined) belongs -0.09%. Regarding `CCC(=C/c1sc2ccc3ccccc3c2[n+]1C)/C=C1\Sc2ccc3ccccc3c2N1C`, the Tm shift relative to glycine control was 3.14%.

For `COc1ccc(Br)cc1CN(C)C(=O)C1CC(=O)N(C2CCCC2)C1` (centres undefined), the Tm shift relative to glycine control was -0.58%. In the case of `CCOC(=O)N1CCN(C(=O)CN(C2CCCCC2)S(C)(=O)=O)CC1`, the Tm shift relative to glycine control was -2.35%. As for `CCN(CC)Cc1c(C(=O)OC)nnn1-c1nonc1N`, the Tm shift relative to glycine control is -0.56%. To `COc1ccc2c(c1)OC(O)(C(F)(F)C(F)F)CC2=O` (centres undefined) belongs -0.91%; to `CCOC(=O)c1sc(=NC(=O)c2ccc(Br)cc2)n(C)c1C`, -1.61%. To `CC1CCN(C(=O)CN(c2ccc(Oc3ccccc3)cc2)S(C)(=O)=O)CC1` belongs 0.83%; to `COc1ccc(OC)c(Nc2nc(-c3ccc(O)c(O)c3)cs2)c1`, 19% (active); to `C#CCOCCOCCOCCNc1nc(N2CCN(C(=O)C([C@@H](C)CC)n3cc(C(N)COC(=O)C(F)(F)F)nn3)CC2)nc(N2CCN(C(=O)[C@H](CCCCN)n3cc(C(N)CC(C)C)nn3)CC2)n1` (some centres undefined), 3.3%.

On to `COc1cc(/C=C2\SC(=O)NC2=O)ccc1OCc1ccc(Cl)nc1`, for which the Tm shift relative to glycine control was 25.9% (active).
